Assay outcomes deposited in PubChem BioAssay by National Center for Advancing Translational Sciences (NCATS).
The full list was thinned out, with hits kept by preference.
GPR32 ag = agonists of human resolvin D1 receptor DRV1 (GPR32); O75388; CHO-K1 GPR32 beta-arrestin PathHunter luminescence, 90 min; zero percent set by DMSO-only wells; activation, % at 76.9 µM; hit rate 2.5% among 48,000; AID 1346428;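 active = activation of at least 60% and not above a set upper limit, about 1 call in 100 departs from these limits; inconclusive = activation of 40% to 60%, or above that upper limit; inactive = activation under 40%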; note: 0% is about no effect
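Agonism was scored as beta-arrestin recruitment to ProLink-fused GPR32 in stably transfected CHO-K1 cells, giving a chemiluminescent beta-Gal signal; compounds were incubated 90 min at 37 °C.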
AID inh = blocks human AID cytidine deaminase activity. AID deamination FRET fluorescence, UDG-coupled, 4 h. Potency, µM (highest dose often 115 µM), hits mostly inhibitors. hit rate 0.32% among 91,000. AID 1347428; note: potency is the fitted concentration of half-maximal effect; % is set by controls: 0 for no effect and ±100 for the full control effect; nearly all actives have a fitted effect of over 25% in size
Target sequence (Q9GZX7 whole entry, looked up): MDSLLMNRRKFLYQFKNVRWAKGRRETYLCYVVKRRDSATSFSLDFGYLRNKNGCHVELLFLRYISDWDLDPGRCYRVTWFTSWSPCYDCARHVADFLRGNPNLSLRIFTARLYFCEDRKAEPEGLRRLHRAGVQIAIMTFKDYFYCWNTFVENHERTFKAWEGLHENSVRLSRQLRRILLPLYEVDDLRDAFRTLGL
UDG counterscr = counter-screen for AID inhibitors: uracil-DNA glycosylase inhibition; FRET deamination/UDG coupled assay, UDG read, 4 h; Potency, µM (doses to about 115 µM), for inactives: at the highest dose activity change, negative = inhibition, hits mostly inhibitors; hit rate 0.14% among 91,000; AID 1347430; note: potency is the fitted concentration of half-maximal effect; % is set by controls: 0 for no effect and ±100 for the full control effect; nearly all actives have a fitted effect of over 65% in size
Active calls of the source: *; [ ] = remark or other dose. Unless noted, calls come from the whole dose curve; as a rule, active = well fitted curve in the direction sought with a large enough effect; inconclusive = small, poorly fitted or top-dose-only effect, or another doubt; inactive = no such curve, though single readings can be large; an effect the other way counts as inactive or inconclusive.

Results for N[C@@H](CCC(=O)N[C@H](CSN=O)C(=O)NCC(=O)O)C(=O)O ?
GPR32 ag: -3; AID inh: inactive; UDG counterscr: -12%

Results for O=C(NC1CCCCCC1)C(Cc1ccccc1)NS(=O)(=O)c1ccc(Br)s1 (configuration not stated) ?
AID inh: inactive; UDG counterscr: -8%

What do the screens show for `CCCc1cc(C(=O)Nc2ccccc2C#N)cs1`?
AID inh: inactive; UDG counterscr: 10%

What do the screens show for `Cc1ccc(-c2cc3nccc(-c4cc([N+](=O)[O-])ccc4O)n3n2)cc1`?
GPR32 ag: -43; AID inh: inconclusive; UDG counterscr: -4%

What do the screens show for `CC(=O)N1c2ccc(S(=O)(=O)NCCC(=O)Nc3ccc(Br)c(C)c3)cc2CC1C` (configuration not stated)?
GPR32 ag: 69*; AID inh: inactive; UDG counterscr: 9%

How did [N-]=[N+]=Nc1ccc(C(=O)CSC[C@H](NC(=O)CC[C@H](N)C(=O)O)C(=O)NCC(=O)O)cc1 do in these assays?
GPR32 ag: 1; AID inh: 89µM*; UDG counterscr: -6%

What do the screens show for `COc1ccccc1OC(C)C(=O)N1CCC(c2nc3ccccc3s2)CC1` (configuration not stated)?
GPR32 ag: 85*; AID inh: inactive; UDG counterscr: -9%[57.5 µM]

Results for Cc1cc(C)c(NS(=O)(=O)c2ccc3c(c2)NC(=O)CCS3)c(C)c1 ?
GPR32 ag: 83*; AID inh: inactive; UDG counterscr: 3%

How did COc1cc(Br)c(/C=C(/C#N)C(=O)c2ccccc2)cc1OC do in these assays?
AID inh: inactive; UDG counterscr: -5%

How did CCc1cccc(C)c1NS(=O)(=O)c1ccc(-n2cccn2)cc1 do in these assays?
GPR32 ag: inconclusive; AID inh: inactive; UDG counterscr: 0%

What do the screens show for `Cc1cccc(C(=O)Nc2ccc3oc(-c4ccncc4)nc3c2)c1`?
GPR32 ag: 72*; AID inh: inactive; UDG counterscr: -8%

How did Cc1c(Cl)cccc1NC(=O)c1cc(-c2cccs2)on1 do in these assays?
GPR32 ag: 91*; AID inh: inactive; UDG counterscr: -11%[57.5 µM]

What do the screens show for `N[n+]1cccc2ccccc21`?
AID inh: inactive; UDG counterscr: 1µM*

Results for CCc1ccc(NC(=O)c2sc3ncnc(N(C)C4CCCCC4)c3c2C)cc1 ?
GPR32 ag: -10; AID inh: inactive; UDG counterscr: 79µM*

How did CC(=O)Nc1ccc(Nc2ncnc3sc4c(c23)CCCC4)cc1 do in these assays?
GPR32 ag: 97*; AID inh: inactive; UDG counterscr: -10%

How did CCOc1ccc(C2Nc3ccccc3-c3nnc(SCc4ccccc4)nc3O2)cc1OC (configuration not stated) do in these assays?
GPR32 ag: 9; AID inh: inactive; UDG counterscr: inconclusive

Results for CCN(CCCNC(=O)CSc1cc(=O)n(CC)c2ccccc12)c1cccc(C)c1 ?
GPR32 ag: 75*; AID inh: inconclusive; UDG counterscr: inconclusive

Results for O=C(O)c1ccc2c(c1)OCCOCCOCCOCCO2 ?
AID inh: inactive; UDG counterscr: -5%

Results for COc1ccc(NC(=O)CCSc2nc(-c3ccco3)cc(C(F)(F)F)n2)c(OC)c1 ?
AID inh: inactive; UDG counterscr: -4%

How did O=C(OCc1cc(-c2ccc(Cl)cc2)no1)c1cc(Br)c[nH]1 do in these assays?
AID inh: inactive; UDG counterscr: -3%

How did CCCCCCc1ccc(-c2ccc(OC)cc2)nc1 do in these assays?
AID inh: inactive; UDG counterscr: -8%

What do the screens show for `CCOC(=O)c1ccc(NC(=O)c2ncoc2-c2ccc(OC)c(OC)c2)cc1`?
AID inh: inactive; UDG counterscr: 3%

Results for O=C(c1ccc(Br)cc1)N1CCC(c2nc3ccccc3s2)CC1 ?
GPR32 ag: 42; AID inh: inactive; UDG counterscr: -6%[57.5 µM]

What do the screens show for `CCCCCc1ccc(-c2ccc(-c3ccc(O)cc3)nc2)cc1`?
AID inh: inactive; UDG counterscr: -13%

How did CCCN1CCN(CCCNC(=O)c2c(C)nn(-c3ccc(F)cc3)c2-n2cccc2)CC1 do in these assays?
GPR32 ag: 3; AID inh: inactive; UDG counterscr: 2%

How did COc1cccc(C(=O)Nc2nc(-c3nnn(-c4cc(C)ccc4C)c3C)ns2)c1 do in these assays?
GPR32 ag: 31; AID inh: inactive; UDG counterscr: -19%

What do the screens show for `Cc1cccc(C(=O)NCCC(=O)NCC2CCCCC2)c1`?
AID inh: inactive; UDG counterscr: 7%

How did CCc1ccc(OC(C)C(=O)N2CCC(c3nc4ccccc4s3)CC2)cc1 (configuration not stated) do in these assays?
GPR32 ag: 29; AID inh: inconclusive; UDG counterscr: inconclusive
